Results reported in the supplement of paper PMC10646978.
± gives the standard deviation.

Columns and labels:
Conditions in all cases: modulator concentration 10 µM
[1] = tested on: RAW-Dual (murine macrophage reporter line); experiment: NF-kB reporter (SEAP) activity fold change vs agonist alone; higher = enhanced NF-kB activity
Method in brief: (§1)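 Compound reached 10 μM final in each well by pin transfer, onto RAW-Dual murine macrophage reporter cells seeded at 50 000 per well in 384-well plates. After 1 hour at 37 °C, the cells were stimulated overnight with a PRR agonist. SEAP in the supernatant was read with QUANTI-Blue at 620 nm absorbance for NF-κB, and Lucia luciferase was read with QUANTI-Luc luminescence for IRF. Each signal was turned into fold change against the mean agonist-only control on the same plate, and two replicate plates were averaged with propagated errors.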

[2] = tested on: RAW-Dual (murine macrophage reporter line); experiment: IRF reporter (Lucia luciferase) activity fold change vs agonist alone; higher = enhanced IRF activity
Method in brief: as §1

[3] = tested on: RAW-Dual (murine macrophage reporter line); experiment: viability score (confluency relative to resting cells, overnight) (fraction); higher = more viable, active = viable (0.7 or more)
Method in brief: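 A compound met the cutoff when both of two confluency masks exceeded 70% of resting cells. Those masks were made with IncuCyte software from IncuCyte images of RAW-Dual macrophages treated overnight at 10 μM final. This is the basis of the viability score, which is confluency relative to resting cells.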

[4] = agonist: CpG ODN 1826 0.5 ug/mL

Row | Compound | NF-kB reporter [1, 4] | NF-kB reporter ([1]; agonist: LPS 0.1 ug/mL) | NF-kB reporter ([1]; agonist: MPLA […]) | IRF reporter ([2]; agonist: 3'3'-cGAMP 10 ug/mL) | IRF reporter ([2]; agonist: LPS 0.1 ug/mL) | IRF reporter ([2]; agonist: MPLA […]) | viability score [3]
1 | CNCCC[C@]12CC[C@H](c3ccccc31)c1ccccc12 [Prestw-346] | 0.726 ± 0.082 | 0.842 ± 0.063 | 0.93 ± 0.095 | 1.12 ± 0.07 | 1.41 ± 0.14 | 1.59 ± 0.26 | 0.962 (active)
2 | O=C(NCCC(CCO)c1ccccc1)c1cccc(Cl)c1 (centres undefined) | 1.11 ± 0.068 | 1.02 ± 0.082 | 0.946 ± 0.025 | 0.748 ± 0.027 | 0.967 ± 0.051 | 0.984 ± 0.096 | 1 (active)
3 | COc1ccc([C@H]2CNC(=O)C2)cc1OC1CCCC1 | 2.61 ± 0.4 | 2.21 ± 0.38 | 1.9 ± 0.14 | 0.902 ± 0.039 | 1.03 ± 0.22 | 1.41 ± 0.15 | 0.982 (active)
4 | CC1(C)Cc2c(sc3nc(SCC(N)=O)n(CCc4ccccc4)c(=O)c23)CO1 | 0.815 ± 0.07 | 0.814 ± 0.054 | 0.927 ± 0.1 | 1.02 ± 0.054 | 1.24 ± 0.084 | 1.3 ± 0.11 | 1.01 (active)
5 | CCOC(=O)C1=C(C)NC(C)=C(C(=O)OCC)C1c1ccc(Cl)c(Cl)c1 | 0.693 ± 0.23 | 0.996 ± 0.078 | 0.832 ± 0.079 | 1.05 ± 0.045 | 1.19 ± 0.19 | 1.37 ± 0.29 | 0.998 (active)
6 | O=C(/C=C/C=C/c1ccc2c(c1)OCO2)N1CCCCC1 | 0.974 ± 0.093 | 1 ± 0.097 | 1.17 ± 0.062 | 0.842 ± 0.052 | 1.04 ± 0.16 | 1.07 ± 0.26 | 1.03 (active)
7 | O=c1cc(-c2ccc(O)c(O)c2)oc2cc(O)cc(O)c12 [Prestw-870] | 1.08 ± 0.18 | 1.21 ± 0.12 | 2 ± 0.16 | 0.181 ± 0.0054 | 0.663 ± 0.14 | 0.61 ± 0.065 | 0.995 (active)
8 | COc1ccc(-n2cnc3cc(NC(C)=O)ccc32)cc1 | 0.978 ± 0.18 | 0.973 ± 0.089 | 0.885 ± 0.07 | 0.861 ± 0.025 | 1.19 ± 0.15 | 1.14 ± 0.12 | 1.01 (active)
9 | CC(=O)N1CC(c2ccc(OC(C)C)cc2)CC1=O (centres undefined) | 1.07 ± 0.23 | 1.04 ± 0.084 | 0.961 ± 0.088 | 1.05 ± 0.03 | 1.22 ± 0.15 | 1.36 ± 0.16 | 0.999 (active)
10 | O=C(CCN1C(=O)c2cccc([N+](=O)[O-])c2C1=O)Nc1ccc(Cl)cc1 | 0.886 ± 0.073 | 1.02 ± 0.058 | 0.899 ± 0.077 | 0.848 ± 0.022 | 1.4 ± 0.16 | 1.14 ± 0.23 | 1.01 (active)
11 | CC1=NN(c2ccc(S(N)(=O)=O)cc2)C(=O)C1=Cc1ccc(C)s1 | 1.09 ± 0.074 | 1.08 ± 0.072 | 1.33 ± 0.14 | 0.868 ± 0.033 | 1.86 ± 0.15 | 1.54 ± 0.14 | 0.981 (active)
12 | COc1cc(-c2nnc(SCc3ccc([N+](=O)[O-])cc3)n2-c2ccccc2)cc(OC)c1OC | 0.986 ± 0.095 | 0.942 ± 0.053 | 0.994 ± 0.074 | 1.07 ± 0.067 | 1.37 ± 0.2 | 0.969 ± 0.06 | 1.01 (active)
